Compound activity deposited in PubChem BioAssay by several laboratories.
NTR1 ag: agonists of human NTR1, primary screen, imaging, U2OS cells, beta-arrestin-GFP, high content | Neurotensin receptor type 1 (Homo sapiens), P30989 | NTR1-U2OS beta-arrestin-GFP spot imaging, agonist mode | activation, % at 20 µM | 330,000 compounds, 0.17% hits;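 active means activation at or above 40% of the spot to cytoplasm intensity ratio, with at least 20 cells analyzed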
Target sequence (P30989 whole entry, looked up): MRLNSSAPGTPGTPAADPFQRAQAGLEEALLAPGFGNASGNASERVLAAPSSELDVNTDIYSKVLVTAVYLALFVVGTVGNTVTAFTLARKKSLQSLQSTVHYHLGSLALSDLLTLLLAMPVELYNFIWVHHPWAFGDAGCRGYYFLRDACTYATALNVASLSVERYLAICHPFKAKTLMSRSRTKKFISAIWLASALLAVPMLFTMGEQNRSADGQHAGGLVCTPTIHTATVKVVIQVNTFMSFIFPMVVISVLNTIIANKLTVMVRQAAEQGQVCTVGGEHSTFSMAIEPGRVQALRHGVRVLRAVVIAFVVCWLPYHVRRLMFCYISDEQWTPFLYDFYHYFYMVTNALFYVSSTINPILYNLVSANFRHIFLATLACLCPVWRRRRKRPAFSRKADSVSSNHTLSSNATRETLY
AHR act: AHR activators, primary screen, cell-based, luminescence, luciferase reporter, human | activation, % at 5 µM | AID 2796, 2010 | AHR-responsive luciferase reporter cells | 320,000 compounds, 2.5% hits | Aryl hydrocarbon receptor (Homo sapiens), P35869; in the data active means activation above about 47%
NR3A LBD binder: binders of NR3A ligand-binding domain, primary screen, biophysical, differential scanning fluorimetry, uHTS; Glutamate receptor ionotropic, NMDA 3A (GRIN3A) ligand-binding domain; NR3A LBD differential scanning fluorimetry, Tm shift; 0% = protein alone, 100% = glycine-bound protein; Tm shift relative to glycine control, % at 25 µM; 340,000 compounds, 2.5% hits;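 active means melting temperature shift of at least 10% of the positive control shift, at one fixed dose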
Cardio protect: cardioprotection against H2O2-induced cell death, primary screen, uHTS, H9c2 cells, ATPLite luminescence | 360,000 compounds, 0.63% hits | H9c2 cardiomyocytes, H2O2 injury protection, 2 h | protection from H2O2 cell death, % at 20 µM;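 active means compounds giving at least 50% protection of heart cells from peroxide-induced death in the single-dose screen, raw or plate-pattern-corrected value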
AI-2 QS mod: Vibrio harveyi AI-2 quorum sensing modulators, primary screen, JMH597 strain, luminescence/OD600 ratio. Vibrio harveyi JMH597 AI-2 luminescence/OD600 ratio, 9 h; active compounds read low; strain lacks LuxN and CqsS sensors; 0 = neutral-control median. activity change, % at 7.5 µM. 300,000 compounds, 0.4% hits. AID 2094, 2009; in the data active means activity change below about -75%, passing the limit was not always enough;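 further: luminescence divided by OD600 gain over 9 h not by final OD600 alone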
SUMO Mot1 rescue: yeast Mot1-301 growth rescue at high temperature, primary screen, SUMOylation pathway inhibitor project, S. cerevisiae, ATP luminescence, 38.5C. growth rescue, % at 18.8 µM. 320,000 compounds, 1% hits. S. cerevisiae Mot1-301 growth rescue; percent above DMSO median, 100 means doubled;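 active means every valid replicate shows activation above 250% relative to neutral control wells; inactive means the rest, any valid replicate at or below 250%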
Of the large screens only hits and unclear results are named; the others gave an inactive call. Hits are enriched below; roughly 6.2% of the tested compounds scored in any of these assays.

Nc1ccc(C(=O)CC(=O)Nc2ccc(Cl)cc2)cc1	NR3A LBD binder 12
Cc1ccc(S(=O)(=O)NCc2cn3ccccc3n2)c(C)c1	none
O=C1CCC(C(=O)N2CCN(c3ccccc3)CC2)CN1Cc1ccc(Cl)cc1 (stereo unspecified)	none (no result: NTR1 ag, AHR act, NR3A LBD binder, AI-2 QS mod, SUMO Mot1 rescue)
Brc1ccc(-c2noc(CCc3ccccc3)n2)o1	none
COc1ccc(N=C2NC(=O)/C(=C/C=C/c3ccccc3)S2)cc1	NR3A LBD binder 14
O=C(O)CNC(=S)N(Cc1ccccc1F)C1CCCCC1	SUMO Mot1 rescue active
CCCCN(C(=O)c1cccc(-n2cnnn2)c1)c1c(N)n(CCCC)c(=O)[nH]c1=O	none (no result: NTR1 ag, AHR act, NR3A LBD binder, AI-2 QS mod, SUMO Mot1 rescue)
CCN(CC)c1ccc(C(=O)NNC(=O)CNC(=O)c2cccs2)cc1	none (no result: AI-2 QS mod)
Cc1ccc(NC(=O)C2CCN(S(=O)(=O)c3ccc4c(c3)CCCC(=O)N4)CC2)c(Br)c1	none
COc1ccc(-n2cc(-c3ccccc3)c3c(N4CCOCC4)ncnc32)cc1	Cardio protect 58
CC1=[N+](CC(=O)c2ccccc2)CCn2cccc21	AHR act 47.5
Cc1cnc(C(=O)Nc2nnc(SCc3c(Cl)cccc3Cl)s2)cn1	Cardio protect 54
Cc1cc(C)cc(NC(=O)/C=C/c2ccc([N+](=O)[O-])s2)c1	none (no result: NTR1 ag)
Cc1ccc2nc(/C(C#N)=C/c3cn[nH]c3-c3ccc(F)cc3)[nH]c2c1	AHR act 76 (no result: SUMO Mot1 rescue)
COc1c2occc2c(OC(C)=O)c2c(=O)cc(C)oc12	AHR act 54
Cc1nc2c(cc1C#N)C(=O)c1ccccc1-2	AHR act 159
O=C(CCSc1nnc(-c2ccncc2)o1)Nc1cccc(Cl)c1	none
N#C/C(=C\c1ccc(-c2ccc(Br)cc2)o1)C(=O)NCCc1c[nH]c2ccccc12	NR3A LBD binder 27.0
Nc1nc2ccc(C(=O)NC3CCCCC3)cc2s1	none
CC1=C(C(=O)N(C(C)C)C(C)C)CC(CC(=O)NC(c2ccccc2)c2ccccc2)C(=O)N1Cc1ccc(F)cc1 (stereo unspecified)	none (no result: NTR1 ag, AHR act, NR3A LBD binder, AI-2 QS mod, SUMO Mot1 rescue)
Cc1cc(C)c(C)c(S(=O)(=O)N2CCC(C(=O)N(C)Cc3nc4ccccc4c(=O)[nH]3)CC2)c1C	none (no result: NTR1 ag, AHR act, AI-2 QS mod, SUMO Mot1 rescue)
COc1ccc(C(=O)O)c(OC)n1	SUMO Mot1 rescue 313
CCOC(=O)C1C(=O)C(=O)N(Cc2ccccc2)C1C(=O)OCC (stereo unspecified)	none (no result: NTR1 ag, AHR act, AI-2 QS mod, SUMO Mot1 rescue)
COc1ccc(CCNC(=O)c2cc3c(=O)n4ccccc4nc3n(CCCN3CCOCC3)c2=N)cc1OC	none
CCOC(=O)C1(Cc2cccc(Cl)c2)CCCN(C(=O)CN2C(=O)CSC2=O)C1 (stereo unspecified)	none
CC1(Oc2ccc(F)cc2)CCN(Cc2ccccc2OC(F)F)C1 (stereo unspecified)	none (no result: NTR1 ag, AHR act, NR3A LBD binder, AI-2 QS mod, SUMO Mot1 rescue)
O=C(CSc1nc2ccccc2c(=O)[nH]1)N1CCCCCC1	Cardio protect 50.7
CCCOC(=O)/C(=C\C=C\c1ccccc1)NC(=O)c1ccccc1	none
O=C(O)c1cccc(NS(=O)(=O)c2cc(S(=O)(=O)c3ccc(Cl)cc3)ccc2Cl)c1	NR3A LBD binder 16
CCCCNC(=O)C1(C)CCCCN1C(=O)c1c(Cl)cccc1Cl (stereo unspecified)	none (no result: NTR1 ag, AHR act, NR3A LBD binder, AI-2 QS mod, SUMO Mot1 rescue)
CC(C)Oc1ccccc1/C=N/n1nnnc1N	none
CCCCc1cc(=O)oc2cc(O)ccc12	Cardio protect 52.5
CCOC(=O)c1nc(C)nc(Sc2n[nH]c(-c3cc(C(F)(F)F)cc(C(F)(F)F)c3)n2)c1C	NR3A LBD binder 12.8
O=C(NCc1ccc2c(c1)OCO2)c1cccc(C(=O)NCc2ccc3c(c2)OCO3)c1	AI-2 QS mod -85
CC(C)N1CCc2c(sc(NC(=O)c3ccc4ccccc4c3)c2C(N)=O)C1	none
Cc1ccc(NC(=S)NNC(=S)Nc2ccc(C)cc2)cc1	NR3A LBD binder 30.1 (no result: NTR1 ag, AHR act, AI-2 QS mod, SUMO Mot1 rescue)
N#CC(C(=S)Nc1ccccc1)c1nc2ccccc2[nH]1 (stereo unspecified)	AHR act 73.1, NR3A LBD binder 31.0
Cc1cc(NC(=O)Cn2nnc(-c3ccccc3N)n2)no1	NR3A LBD binder 26
CCOC(=O)/C(=C/C=C1\Sc2ccccc2N1CC)C(C)=O	none
O=C1c2cc(Br)ccc2N(Cc2ccc(Br)cc2)S(=O)(=O)C1c1cc(Cl)c(Cl)cc1[N+](=O)[O-] (stereo unspecified)	none (no result: AI-2 QS mod)
Cc1ccc(NC(=O)C2=C(c3ccccc3)S(=O)(=O)CCS2(=O)=O)cc1	NR3A LBD binder 14
COc1cccc2sc(NN)nc12	none
O=c1c2c([nH]n1-c1ccccc1)CCCC2	none
O=C1c2ccccc2NC(c2cn[nH]c2-c2ccccc2)N1O (stereo unspecified)	Cardio protect 50
O=[N+]([O-])c1ccc(/C=N/NS(=O)(=O)c2ccc(Cl)cc2)o1	none (no result: NTR1 ag, AI-2 QS mod)
CCOc1ccccc1OCCCC(=O)NCCc1ccc(S(N)(=O)=O)cc1	none
C=CCn1c(COc2ccc(Cl)cc2)nnc1SCC(=O)N/N=C/c1cccc(O)c1	none
CCCSc1nc(N2CCOCC2)c2c(c1C#N)CCCC2	NR3A LBD binder 19
NC(=O)NCCC1=CCCCC1	none
CC1CCCC(C)N1C(=O)CSc1nc2ccccc2c(=O)[nH]1 (stereo unspecified)	Cardio protect 70.2
COc1cc(NC(C)CCCN)c2nc(C)ccc2c1Oc1ccc(F)cc1 (stereo unspecified)	none (no result: NTR1 ag, AHR act, NR3A LBD binder, AI-2 QS mod, SUMO Mot1 rescue)
CC(=O)NCC(=O)OCC(=O)Nc1ccc(C(C)=O)cc1	NR3A LBD binder 13 (no result: SUMO Mot1 rescue)
C=CCc1c(C)nc(-c2ccccc2)nc1N/N=C(\C)c1ccc(N)cc1	AHR act 51
Cn1c(-c2ccsc2)c(-c2cccs2)c2cc(-c3ccc4cc[nH]c4c3)ccc21	AHR act 66, NR3A LBD binder 11 (no result: AI-2 QS mod)
CN1C(=O)c2ccc(NC(=O)c3cccc4ccccc34)cc2C1=O	NR3A LBD binder 18
Cc1cccc(C(=O)NC(=S)NNC(=O)Cc2ccccc2)c1	AI-2 QS mod -91
COc1cc(C)ccc1S(=O)(=O)NC(=O)C1(C)CCN1C(=O)Cc1ccccc1Cl (stereo unspecified)	none (no result: NTR1 ag, AHR act, NR3A LBD binder, AI-2 QS mod, SUMO Mot1 rescue)
O=C(COC(=O)/C=C/c1cccc(Br)c1)Nc1ccc(Cl)cn1	none (no result: NTR1 ag, AHR act, NR3A LBD binder, AI-2 QS mod, SUMO Mot1 rescue)
C=CCn1c(NC(=O)c2ccco2)nc2ccccc21	AHR act 68.0
